# Assay outcomes as filed in PubChem.
# MITF inh – inhibitors of human MITF | AlphaScreen MITF homodimerization, bead proximity signal | inhibition, % at 2.6 µM | actives 0.91% (n = 650,000) | AID 1259374; in the data active means inhibition above about 50%;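 further: 0% = vehicle wells with protein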
# Target sequence (O75030 whole entry, looked up): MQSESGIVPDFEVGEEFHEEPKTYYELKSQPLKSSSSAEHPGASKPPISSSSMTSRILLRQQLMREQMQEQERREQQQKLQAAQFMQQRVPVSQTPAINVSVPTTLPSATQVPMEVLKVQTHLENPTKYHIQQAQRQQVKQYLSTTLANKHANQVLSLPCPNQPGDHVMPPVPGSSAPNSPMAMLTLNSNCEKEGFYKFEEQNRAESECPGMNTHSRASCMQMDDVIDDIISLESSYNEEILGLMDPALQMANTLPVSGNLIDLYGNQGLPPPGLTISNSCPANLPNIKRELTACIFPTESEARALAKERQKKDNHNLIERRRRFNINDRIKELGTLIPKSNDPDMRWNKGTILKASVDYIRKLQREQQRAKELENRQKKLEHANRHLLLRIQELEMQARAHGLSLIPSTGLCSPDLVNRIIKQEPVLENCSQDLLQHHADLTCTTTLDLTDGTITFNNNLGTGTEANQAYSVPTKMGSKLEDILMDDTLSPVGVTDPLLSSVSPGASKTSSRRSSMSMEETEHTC
# TEAD-YAP inh – TEAD-YAP interaction inhibition | HEK-TIYL cells, TEAD-Gal4/YAP UAS-luciferase luminescence | inhibition, % at 9.12 µM | actives 1.4% (n = 640,000) | AID 1259422; in the data active means inhibition above about 32%;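 further: 0% = median of test compound wells and 100% = reference inhibitor wells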
# GPR151 ag – activates the human receptor GPR151 | actives 1% (n = 650,000) | PathHunter beta-arrestin GPR151 cells, luminescence | Q8TDV0 | AID 1508602 | activation, % at 11.2 µM; in the data active means activation above about 4.9%;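 further: 0% = median of compound wells and 100% = cells with positive control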
# FBW7 act – activators of human E3 ligase FBW7; actives 0.13% (n = 650,000); normalized activity (activation), % at 26.1 µM; AID 1259310; Q969H0; AlphaScreen FBW7–phospho-cyclin E peptide binding, activator screen; in the data active means normalized activity above about 1.9%;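 further: purified mutant Fbw7 with reduced substrate affinity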
# * = called active by the depositor. A selection: hits, their analogues and other compounds. The true share with any hit is near 3.5%.
SMILES,MITF inh,TEAD-YAP inh,GPR151 ag,FBW7 act
CN1CCN(C(=O)c2ccc(-c3nc(NCc4nc5ccccc5[nH]4)c4ncn(-c5ccsc5)c4n3)cc2)CC1,-6,59*,-1,0
COc1ccc(CN2C3CCC2CC(NC(=O)c2ccccc2Cl)C3)cc1 (centres undefined),5,10,1,0
O=C1C(c2ccccc2)=C(c2ccccc2)N/C1=C\C(=O)c1ccc(Br)cc1,-8,-1,0,0
O=C(Nc1c2c(nn1-c1ccc(Cl)cc1)CSC2)c1cc([N+](=O)[O-])ccc1Cl,7,6,1,0
O=C(CNC(=S)N(Cc1ccccc1F)C1CCCCC1)NCC1COc2ccccc2O1 (centres undefined),4,3,-2,0
S=C(NCc1cccs1)N1CCN(Cc2ccc3c(c2)OCO3)CC1,-9,6,2,0
CC(C)n1cnc2c(NCc3nc4ccccc4[nH]3)nc(Nc3ccc(N4CCOCC4)cc3)nc21,0,57*,-1,0
CC1=C(C(=O)Nc2ccc(C)cn2)C(c2ccsc2)C2=C(CC(C)(C)CC2=O)N1 (centres undefined),-17,55*,0,0
COc1cc(C)ccc1NC(=O)C(Br)C(C)C (centres undefined),0,7,0,0
CCc1nnc(NS(=O)(=O)c2ccc(NC(=S)NC(=O)c3ccccc3)cc2)s1,-2,-10,0,2.9*
CCN(CC)c1cc(C)nc(Nc2ccc(NC(=O)C(C)C)cc2)n1,13,48*,-1,0
COCC(C)NC(=O)c1ccc(OC2CCN(CCc3ccccc3)CC2)cc1 (centres undefined),18,11,-1,0
O=C1N[C@@H](Cc2ccc(O)cc2)C(=O)N2CCN(C(=O)OCc3ccccc3)C[C@H]12,-17,-6,-2,0
CC(C)(C)c1ccccc1NC(=O)c1ccc(Br)o1,5,6,1,0
Cc1nn(-c2ccccc2)c(C)c1CC(=O)NCC1Cc2cccc(-c3cnccn3)c2O1 (centres undefined),10,6,-1,0
O=C(N/N=C/c1ccccc1O)c1n[nH]c2c1CCC2,18,33*,-1,-1
Cc1c(Cl)cccc1NC(=O)CSC1=C(C#N)C(c2ccco2)C2=C(CCCC2=O)N1 (centres undefined),49,38*,1,0
Cc1ccc2c(Cl)c(C(=O)Nc3ncccn3)sc2c1,3,51*,-4,1
COc1ccc2nc3c(cc2c1)c(N)nn3C(=O)c1cc(OC)c(OC)c(OC)c1,0,62*,0,0
c1cc(CCNc2nccn3c(-c4ccsc4)cnc23)ccn1,-9,39*,-1,0
O=C(NCc1ccccc1)c1ccc2nc(-c3cccs3)sc2c1,11,-26,2,0
CS(=O)(=O)C1=NN2C(=N)/C(=C\c3ccc(Br)cc3)C(=O)N=C2S1,2,-17,-2,0
COC(=O)c1cc(NC(=O)CCS(=O)(=O)c2ccc(OC)cc2)cc(C(=O)OC)c1,5,4,1,0
CCOc1cccc(C(=O)Nc2ccc3ccccc3c2)c1,10,58*,-4,0
CCOC(=O)C1=C(CN2CCCc3ccccc32)NC(=O)NC1c1ccc(C)cc1 (centres undefined),-3,61*,1,0
SMILES,MITF inh,TEAD-YAP inh,GPR151 ag,FBW7 act
Cn1nc(-c2cccnc2)nc2c(=O)n(C)c(=O)nc1-2,9,97*,-6,0
Cc1ccc(/C=C/C(=O)NC(C)c2ccccc2)o1 (centres undefined),4,5,1,0
CN(CCO)C1CCc2c(sc3ncn(CC4CCCCC4)c(=O)c23)C1 (centres undefined),-7,49*,0,0
CC(C)c1cc(C(=O)NCc2ccco2)nn1-c1nc2ccccc2s1,-2,78*,1,0
CN1C=C/C(=C/c2cccc[n+]2C)c2ccccc21,-6,13,0,0
COc1ccc(CC(=O)Nc2cc(-c3cn[nH]c3)ccn2)cc1,-7,92*,1,0
OC1CCC(Nc2nccc(NCc3ccccc3)n2)CC1 (centres undefined),6,11,-1,0
Cc1ccn2cc(-c3ccccc3Br)nc2c1,6,33*,-6,0
Cc1cc(N2CCCCC2)nc(NCCNS(=O)(=O)Cc2ccccc2)n1,4,55*,-1,0
Nn1c(SCC(=O)N2CCCC2)nnc1-c1ccc(Cl)cc1Cl,-9,-4,-1,0
COC(=O)CCS(=O)(=O)c1ccc(Cl)cc1,-6,1,0,0
O=C(N/N=C/c1cc2c([nH]1)CCCC2)c1n[nH]c2c1CCC2,21,33*,-1,0
O=C1CCCC2=C1C(c1cccs1)c1c(n[nH]c1-c1ccc([N+](=O)[O-])cc1)N2 (centres undefined),-1,42*,0,0
O=C(CNCCc1ccccc1)Nc1ccccc1N1CCCCCC1,25,-9,3,0
CO/N=C(/C(=O)N[C@@H]1C(=O)N2C(C(=O)O)=C(COC(C)=O)CS[C@H]12)c1csc(N)n1,23,2,0,0
COc1ccccc1CNS(=O)(=O)c1cc(C(=O)Nc2ccc(Br)cc2)ccc1F,1,33*,3,0
Cc1ccc(NC(=O)Nc2cc(C)ccn2)cc1,4,-26,0,0
C=CCNC(=S)NS(=O)(=O)c1ccc(F)cc1,-5,0,1,0
Cc1cccc(C(=O)Nc2sc3c(c2C(N)=O)CCCC3)c1,2,52*,-3,0
O=[N+]([O-])c1cccc(/C=N/NC2=Nc3cccc4cccc2c34)c1,15,-35,-1,0
Cc1ncn(-c2ccc(Nc3cc(-c4nocc4-c4c(C)n[nH]c4C)ccn3)cc2)n1,5,48*,-2,0
CCOC(=O)c1c(NC(=O)CN2CCOCC2)sc2c1CCC(C)C2 (centres undefined),6,16,3,0
CC(=O)NC(c1ccc(F)cc1)c1ccc2cccnc2c1O (centres undefined),44,85*,-1,-2
COc1ccc(/C=C2/NC(=O)/C(=C/c3ccc(OC)cc3)C2=O)cc1,13,-6,1,0
COc1ccc(C2Nc3ccccc3C(=O)N2c2cccc3ccccc23)cc1COc1ccccc1F (centres undefined),24,-25,-1,1
SMILES,MITF inh,TEAD-YAP inh,GPR151 ag,FBW7 act
COc1ccc(-c2nc(-c3ccncc3)no2)cc1,2,-43,0,0
CCC(=O)Nc1nc2n(n1)C(c1ccccc1)CC(c1ccc(Cl)cc1)N2 (centres undefined),12,3,-1,0
C=CCn1c(SCC(=O)N2CCN(c3ccccc3)CC2)nnc1-c1ccccc1O,22,33*,-2,0
O=C(COc1ccc(Br)cc1Br)Nc1cccc(O)c1,2,69*,3,0
COc1ccccc1NC(=O)C1=C(C)NC2=C(C(=O)CC(C)(C)C2)C1c1cccc(O)c1 (centres undefined),11,1,-1,2.4*
Cc1cc(C=O)c(C)n1-c1ccc(C(=O)O)c(Cl)c1,70*,10,0,0
COC(=O)c1ccc(N2N=C(C)/C(=C/c3ccc(OCc4ccc(Cl)cc4)c(OC)c3)C2=O)cc1,24,-70,3,2.0*
CN(C)c1ccc(/C=N/NC(=O)c2n[nH]c3c2CCC3)cc1,10,35*,1,0
